# Where a name gives a salt, the structure may show the parent alone. ± gives the standard error. The whole screen tested about 1,300 compounds, of which about 75 (6%) showed an effect of 50% or more. This excerpt belongs to a sample that is enriched for strong results.
# System: Trichoderma virens ATCC 9645
# Assay: growth yield (OD600) relative to untreated control; higher = less growth inhibition
# Conditions: compound concentration: 100 uM
# In short: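 For each 96-well plate, 100 μl aliquots were prepared with Trichoderma virens ATCC 9645 spores suspended at 15,000 spores ml^−1 in potato dextrose broth. The spores had been harvested from potato dextrose agar plates after 7 days. Library compounds were present at 100 μM final, some wells also receiving a biocide at 200 ng ml^−1, and plates were grown at 30 °C with OD600 read on a BioTek EL800 at 40 h and 72 h. Reported growth, relative to the control lacking both agents, is the mean of duplicate screens.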
Structure (SMILES),growth yield (40 h) [%],growth yield (72 h) [%]
CN(C)[C@@H]1C(O)=C(C(N)=O)C(=O)[C@@]2(O)C(O)=C3C(=O)c4c(O)ccc(Cl)c4[C@@H](O)[C@H]3C[C@@H]12 [Demeclocycline hydrochloride],82.6 ± 3.2,85.1 ± 5.6
NS(=O)(=O)c1cc(C2(O)NC(=O)c3ccccc32)ccc1Cl (stereo not drawn) [Chlorthalidone],102 ± 3.6,105 ± 3.7
Clc1ccc(CO/N=C(\Cn2ccnc2)c2ccc(Cl)cc2Cl)c(Cl)c1 [Oxiconazole Nitrate],1.59 ± 1.6,0.839 ± 0.84
Cc1c(NC(C)C)c(=O)n(-c2ccccc2)n1C [Isopyrin hydrochloride],100.9 ± 0.79,96.17 ± 0.52
C/C(=C\C(=O)OCCCCCCCCC(=O)O)C[C@@H]1OC[C@H](C[C@@H]2O[C@H]2[C@@H](C)[C@H](C)O)[C@@H](O)[C@H]1O [Mupirocin],6.04 ± 2.9,39.5 ± 8.5
CC(C)(C)NC[C@@H](O)COc1cccc2c1CCCC2=O [(+) -Levobunolol hydrochloride],100.2 ± 0.16,98.9 ± 0.1
CCCOc1ccc2[nH]c(NC(=O)OC)nc2c1 [Oxibendazol],16.4 ± 3.6,74.6 ± 3.5
CN(C)C(=N)NC(=N)N [Metformin hydrochloride],105 ± 7.2,103 ± 5.3
COc1cc2nc(N3CCN(C(=O)c4ccco4)CC3)nc(N)c2cc1OC [Prazosin hydrochloride],105 ± 5.7,101 ± 1.4
CN(C)CCN(Cc1ccc(Cl)cc1)c1ccccn1 [Chloropyramine hydrochloride],98.8 ± 1.9,96.2 ± 2.6
Clc1ccc(COC(Cn2ccnc2)c2ccc(Cl)cc2Cl)cc1 (stereo not drawn) [Econazole nitrate],2.22 ± 0.64,1.78 ± 0.52
COc1ccccc1O [Guaiacol],103.9 ± 0.95,102.7 ± 0.32
O=C1C(CC[S+]([O-])c2ccccc2)C(=O)N(c2ccccc2)N1c1ccccc1 (stereo not drawn) [Sulfinpyrazone],102 ± 1.1,106 ± 2.1
N[C@@H]1CCCCN(c2c(F)cc3c(=O)c(C(=O)O)cn(C4CC4)c3c2Cl)C1 [Besifloxacin hydrochloride],93.4 ± 6.3,91.6 ± 8.3
CC=CC1=C(C(=O)O)N2C(=O)[C@@H](NC(=O)[C@H](N)c3ccc(O)cc3)[C@H]2SC1 [Cefprozil],100 ± 1.4,92.7 ± 3.1
CC(=O)N(CC(C)C(=O)O)c1c(I)cc(I)c(N)c1I (stereo not drawn) [Iocetamic acid],107 ± 1.6,104 ± 1.1
CCOC(=O)O[C@]1(C(=O)OCCl)CC[C@H]2[C@@H]3CCC4=CC(=O)C=C[C@]4(C)[C@H]3[C@@H](O)C[C@@]21C [Loteprednol etabonate],97.7 ± 3.6,97.4 ± 3.5
CCCCCOC(=O)Nc1nc(=O)n([C@@H]2O[C@H](C)[C@@H](O)[C@H]2O)cc1F [Capecitabine],105.2 ± 0.64,103.2 ± 0.84
CCCCc1oc2ccc(NS(C)(=O)=O)cc2c1C(=O)c1ccc(OCCCN(CCCC)CCCC)cc1 [Dronedarone hydrochloride],6.19 ± 1.8,1.99 ± 0.52
CCOC(=O)[C@H](CCc1ccccc1)N[C@@H](C)C(=O)N1Cc2ccccc2C[C@H]1C(=O)O [Quinapril hydrochloride],98.8 ± 3.8,98.1 ± 1.1
Cc1ccc2c(c1)c1c3n2CCNC3CCC1 (stereo not drawn) [Pirlindole mesylate],101 ± 1.1,104 ± 2.5
"OCC(O)CN1CCN(c2ccccc2)CC1 (racemic) [Dropropizine (R,S)]",101 ± 1.6,101.7 ± 0.63
COc1ccc(C[C@@H]2c3cc(OC)c(OC)cc3CC[N@+]2(C)CCC(=O)OCCCCCOC(=O)CC[N@@+]2(C)CCc3cc(OC)c(OC)cc3[C@H]2Cc2ccc(OC)c(OC)c2)cc1OC [Cisatracurium besylate],95 ± 1.3,94 ± 3.4

Structure (SMILES),growth yield (40 h) [%],growth yield (72 h) [%]
CCCCN(CCCC)CCC(O)c1cc2c(Cl)cc(Cl)cc2c2cc(C(F)(F)F)ccc12 (stereo not drawn) [Halofantrine hydrochloride],25.6 ± 6.2,95.9
CNC(C)CCC=C(C)C (stereo not drawn) [Isometheptene mucate],99.1 ± 3.8,96.2 ± 4.3
CC(C)(CO)C(O)C(=O)NCCCO (stereo not drawn) [Panthenol (D)],100 ± 4.5,98.1 ± 3
N=C(N)N/N=C/c1c(Cl)cccc1Cl [Guanabenz acetate],91.5 ± 1.9,90.7 ± 3.2
Nc1nc(=O)c2nc(CNc3ccc(C(=O)N[C@@H](CCC(=O)O)C(=O)O)cc3)cnc2[nH]1 [Folic acid],102 ± 1.4,104.7 ± 0.42
CCCc1nc(C(C)(C)O)c(C(=O)O)n1Cc1ccc(-c2ccccc2-c2nnn[nH]2)cc1 [Olmesartan],100 ± 3.2,99.8 ± 2.9
COc1ccccc1N1CCN(CC(O)COc2cccc3ccccc23)CC1 (stereo not drawn) [Naftopidil dihydrochloride],97.4 ± 1.1,110.22 ± 0.1
CC(=O)N1CCN(c2ccc(OCC3COC(Cn4ccnc4)(c4ccc(Cl)cc4Cl)O3)cc2)CC1 (stereo not drawn) [Ketoconazole],2.22 ± 1.3,1.68 ± 0.84
COc1ccc(CN(CCN(C)C)c2ccccn2)cc1 [Pyrilamine maleate],101 ± 1.1,103 ± 1.5
CN(C)CCOC1=Cc2ccccc2Sc2ccc(Cl)cc21 [Zotepine],89.7 ± 14,114 ± 11
N[C@@H](Cc1cc(I)c(Oc2ccc(O)c(I)c2)c(I)c1)C(=O)O [Liothyronine],91.3 ± 3.3,97.3 ± 1.1
CCN[C@H]1C[C@H](C)S(=O)(=O)c2sc(S(N)(=O)=O)cc21 [Dorzolamide hydrochloride],99.3 ± 5.6,92.7 ± 6.7
CCCCOC(=O)c1ccc(O)cc1 [Butylparaben],46.4 ± 2.2,49.5 ± 0.84
Nc1cc(N2CCCCC2)nc(N)[n+]1[O-] [Minoxidil],104 ± 3.2,102 ± 1.3
CN[C@@H]1[C@H](O[C@H]2[C@H](O[C@H]3[C@H](O)[C@@H](O)[C@H](N=C(N)N)[C@@H](O)[C@@H]3N=C(N)N)O[C@@H](C)[C@]2(O)C=O)O[C@@H](CO)[C@H](O)[C@H]1O [Streptomycin sulfate],103 ± 1.3,104.35 ± 0.1
COc1cccc(N(C)C(=S)Oc2ccc3c(c2)CCCC3)n1 [Liranaftate],0,0
Clc1ccc(CSC(Cn2ccnc2)c2ccc(Cl)cc2Cl)cc1 (stereo not drawn) [Sulconazole nitrate],2.22 ± 0.64,1.78 ± 0.52
Cn1c(=O)c2c(ncn2CC(=O)O)n(C)c1=O [Acefylline],96.6 ± 1.9,95.12 ± 0.94
CC(C)N1CCN(c2ccc(OCC3COC(Cn4cncn4)(c4ccc(Cl)cc4Cl)O3)cc2)CC1 (stereo not drawn) [Terconazole],82.44 ± 0.16,88.4 ± 1.1
CCCCCCNC(=O)n1cc(F)c(=O)[nH]c1=O [Carmofur],16.4 ± 0.48,33.1 ± 5.5
NS(=O)(=O)c1cc2c(cc1C(F)(F)F)NC(Cc1ccccc1)NS2(=O)=O (stereo not drawn) [Bendroflumethiazide],106 ± 3.3,102 ± 3.4
CC(=C(CCO)SSCC1CCCO1)N(C=O)Cc1cnc(C)nc1N (stereo in doubt) [Fursultiamine Hydrochloride],104 ± 5.2,101 ± 3.1
Cc1c(F)c(N2CCNC(C)C2)cc2c1c(=O)c(C(=O)O)cn2C1CC1 (stereo not drawn) [Grepafloxacin],99.9 ± 1.4,97.53 ± 0.63

Structure (SMILES),growth yield (40 h) [%],growth yield (72 h) [%]
CCC[C@H](N[C@@H](C)C(=O)N1[C@H](C(=O)O)C[C@@H]2CCCC[C@@H]21)C(=O)OCC [Perindopril],101 ± 3.5,96.9 ± 2.5
CN1[C@@H]2CC[C@H]1C[C@@H](OC(c1ccccc1)c1ccccc1)C2 [Benztropine mesylate],105 ± 3.6,102 ± 1.7
C[C@@H]1CCC[C@H](C)N1NC(=O)c1ccc(Cl)c(S(N)(=O)=O)c1 [Clopamide],99.6 ± 1.8,103 ± 3
Cc1c(N(C)CS(=O)(=O)O)c(=O)n(-c2ccccc2)n1C [Dipyrone],91.7 ± 4.6,85.68 ± 0.73
Cc1cc(C)nc(NS(=O)(=O)c2ccc(N)cc2)n1 [Sulfamethazine sodium salt],106 ± 4.5,101 ± 2.2
CCCC(=O)Nc1ncnc2c1ncn2[C@@H]1O[C@@H]2COP(=O)(O)O[C@H]2[C@H]1OC(=O)CCC [Bucladesine sodium salt],97.69 ± 0.79,97.75 ± 0.42
CC(C)CC(=O)N[C@H](C(=O)N[C@H](C(=O)N[C@@H](CC(C)C)[C@@H](O)CC(=O)N[C@@H](C)C(=O)N[C@@H](CC(C)C)[C@@H](O)CC(=O)O)C(C)C)C(C)C [Pepstatin A],106 ± 5.4,102 ± 7.8
NCCNCCNCCNCCN [Tetraethylenepentamine pentahydrochloride],103 ± 2.5,99.8 ± 2.9
COC(=O)[C@H]1[C@H]2C[C@@H]3c4[nH]c5cc(OC)ccc5c4CCN3C[C@H]2C[C@@H](OC(=O)c2cc(OC)c(OC)c(OC)c2)[C@@H]1OC [Reserpine],107 ± 5.4,107 ± 2.8
CCCCCCCN(CC)CCCC(O)c1ccc(NS(C)(=O)=O)cc1 (stereo not drawn) [Ibutilide fumarate],100 ± 2.9,101 ± 2.5
Nc1c2ccccc2nc2ccccc12 [Aminacrine],98.64 ± 0.48,96.9 ± 2.9
Oc1c(Cl)cc(Cl)c(Cl)c1Cc1c(O)c(Cl)cc(Cl)c1Cl [Hexachlorophene],25.3 ± 2.1,98.9 ± 5.8
O=c1[nH]c(=O)n([C@H]2C[C@H](O)[C@@H](CO)O2)cc1C(F)(F)F [Trifluridine],109.9 ± 0.95,106 ± 1.1
CCCSc1ccc2[nH]c(NC(=O)OC)nc2c1 [Albendazole],73.2 ± 3.6,84.3 ± 5.5
CC(=O)c1ccc2c(c1)N(CCCN1CCC(CCO)CC1)c1ccccc1S2 [Piperacetazine],124 ± 8.6,119 ± 8.9
Cc1noc(NS(=O)(=O)c2ccc(N)cc2)c1C [Sulfisoxazole],87.4,96.2 ± 1.8
Nc1nc(=O)c2c([nH]1)NC[C@@H](CNc1ccc(C(=O)N[C@@H](CCC(=O)O)C(=O)O)cc1)N2C=O [Folinic acid calcium salt],99.8 ± 2.5,92 ± 4.1
Cc1cc(N)c2ccccc2[n+]1CCCCCCCCCC[n+]1c(C)cc(N)c2ccccc21 [Dequalinium dichloride],2.54 ± 1.6,2.2 ± 1.4
COc1c2occc2c(OC)c2c(=O)cc(C)oc12 [Khellin],97.7 ± 1.8,95.1 ± 5.1
C=C(NC(=O)C(=C)NC(=O)c1csc(C2=N[C@@H]3c4csc(n4)[C@H]4NC(=O)c5csc(n5)[C@H]([C@](C)(O)[C@@H](C)O)NC(=O)[C@H]5CSC(=N5)/C(=C/C)NC(=O)[C@H]([C@@H](C)O)NC(=O)c5csc(n5)[C@]3(CC2)NC(=O)[C@H](C)NC(=O)C(=C)NC(=O)[C@H](C)NC(=O)[C@H]([C@@H](C)CC)N[C@@H]2C=Cc3c([C@H](C)O)cc(nc3[C@H]2O)C(=O)O[C@@H]4C)n1)C(N)=O [Thiostrepton],96.6 ± 2.9,99 ± 2.1
CN(C)CCN1C(=O)c2ccccc2N(C)c2ccccc21 [Dibenzepine hydrochloride],101 ± 1.8,105 ± 3
CCCCOc1ccc(C(=O)CCN2CCCCC2)cc1 [Dyclonine hydrochloride],93.6 ± 3,98.7 ± 1.6
CN(C)CCN(Cc1ccccc1)c1ccccn1 [Tripelennamine hydrochloride],107 ± 1.4,100 ± 1.6

# From the supplement of paper PMC8007513
